CYP2C9 activ: CYP2C9 (human) activation; recombinant CYP2C9, luciferin-H conversion, luminescence; active compounds read high; factor 1 = untreated enzyme, 0 = blocked; activation factor at 5 µM; 1.4% of 96,000 active;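 active = activation factor of 2 or more for CYP2C9 at a 5 µM dose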
CYP2C19 inh: inhibitors of human CYP2C19; CYP2C19 Supersomes, luciferin-H EGE luminescence, 30 min; inhibition, % at 5 µM; 21% of 96,000 active; AID 778;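 active = CYP2C19 inhibition above a set limit at 5 µM in the primary screen, cut at about 50% in these data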
sEH inh: blocks human soluble epoxide hydrolase activity; 0.34% of 91,000 active; P34913; inhibition, % at 2 µM; recombinant human sEH enzymatic activity assay; in the data active = inhibition above about 80%
Target sequence (P34913 whole entry, looked up): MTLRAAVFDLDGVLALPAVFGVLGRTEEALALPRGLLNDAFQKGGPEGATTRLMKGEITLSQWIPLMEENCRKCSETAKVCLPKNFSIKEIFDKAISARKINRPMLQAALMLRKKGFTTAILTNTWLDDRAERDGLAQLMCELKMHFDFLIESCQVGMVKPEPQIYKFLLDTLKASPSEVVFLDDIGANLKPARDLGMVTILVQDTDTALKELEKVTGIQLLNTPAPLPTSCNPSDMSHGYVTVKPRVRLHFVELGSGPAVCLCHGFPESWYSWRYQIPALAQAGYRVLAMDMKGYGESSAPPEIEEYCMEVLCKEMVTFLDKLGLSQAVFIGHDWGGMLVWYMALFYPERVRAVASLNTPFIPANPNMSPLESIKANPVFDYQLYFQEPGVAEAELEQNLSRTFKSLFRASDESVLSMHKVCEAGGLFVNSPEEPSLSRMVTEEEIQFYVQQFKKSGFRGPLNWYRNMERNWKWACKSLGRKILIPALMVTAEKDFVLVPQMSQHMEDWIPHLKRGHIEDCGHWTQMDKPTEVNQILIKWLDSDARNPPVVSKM
CYP2C9 inh: blocks human cytochrome P450 2C9. P11712. CYP2C9 Supersomes, luciferin-H conversion, luminescence. inhibition, % at 5 µM. 20% of 96,000 active;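 active = blocking of liver enzyme CYP2C9 beyond about 50% at 5 µM, limit read from the data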
sEH activator: soluble epoxide hydrolase (human) activation; P34913; purified human sEH enzymatic activity, activator screen; activation, % at 2 µM; 0.04% of 91,000 active; in the data active = activation above about 37%
CYP2C19 activ: increases human CYP2C19 enzyme activity; 96,000 tested, under 10 active; AID 1025; P33261; activation factor at 5 µM; recombinant CYP2C19, luciferin-H EGE luminescence; active compounds read high; 0 = fully inhibited enzyme, 1 = untreated enzyme;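 active = activation factor of at least 2 at 5 µM in the primary screen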
Hits are given with their value; n = inactive; x = not tested or not shown. A selection: hits, their analogues and other compounds. The true share with any hit is near 27%.

SMILES	CYP2C9 activ	CYP2C19 inh	sEH inh	CYP2C9 inh	sEH activator	CYP2C19 activ
O=c1cc(O)nc(SCc2ccccc2)n1-c1ccc(F)cc1	n	n	n	n	n	n
COC(=O)CSC1=C(C#N)C(=O)NC(c2ccccc2)S1 (centres undefined)	n	58	n	92	n	n
CCCCNc1nc(-c2ccccc2)c(C(=O)OCC)cc1C#N	n	n	n	55.5	n	n
COc1cc(C(=O)OCC(=O)NC2CCCC2)cc(NC(=O)c2ccco2)c1OC	n	78.4	n	73.4	n	n
COc1ccc(NC(=O)c2ccco2)cc1N	n	n	n	n	n	n
O=S(=O)(c1ccccc1)c1cnn2c(C(F)(F)F)cc(-c3ccccc3)nc12	n	n	n	n	n	n
CN(C)CCC(=O)NCC1OCCc2ccccc21 (centres undefined)	n	n	n	n	n	n
COc1ccc2[nH]c(=O)c(CN(CCO)S(=O)(=O)c3c(C)ccc4nsnc34)cc2c1	n	n	n	n	n	n
O=C(c1ccccc1)c1c[nH]cc1-c1ccccc1	x	x	n	x	n	x
COC(=O)c1sc(NC(=O)c2oc3ccccc3c2C)nc1C	n	n	n	n	n	n
Nc1cc(=O)[nH]c(SCC(=O)NCC2CCCO2)n1 (centres undefined)	n	n	n	n	n	n
COCCn1c(=O)c2c3c(sc2n(CC(N)=O)c1=O)CCCC3	x	x	n	x	n	x
COc1ccccc1C1CC(c2ccc(C)cc2)Nc2ncnn21 (centres undefined)	n	88	n	n	n	n
Cc1ccc(S(=O)(=O)c2cccc(S(=O)(=O)N3CCCC3)c2)cc1S(=O)(=O)N1CCCC1	n	51.7	x	n	x	n
COc1ccc(/C(O)=C/Sc2nnc(Cc3ccccc3)o2)cc1	n	n	n	n	n	n
Cn1c(=O)oc2cc(S(=O)(=O)NCCC(=O)N3CCc4ccccc43)ccc21	n	n	x	n	x	n
N=c1n(Cc2ccccc2)c2ccccc2n1CC(O)COc1ccccc1 (centres undefined)	n	n	x	n	x	n
CCCCOc1cccc(/C=N/NC(=O)c2csc(C)c2C)c1	n	n	82.1	n	n	n
Cc1cccc(Nc2nc(N)nc(CN3CCN(C)CC3)n2)c1	n	n	n	96	n	n
CCc1ccc2[nH]c(=O)c(C(c3nnnn3CCOC)N3CCN(c4ccccc4)CC3)cc2c1 (centres undefined)	n	n	n	68.7	n	n
COc1ccc2c(c1)C(c1ccc([N+](=O)[O-])cc1)=NNC(c1ccco1)=N2	n	n	n	n	n	n
CC1(C)CC(=O)C2=C(C1)Nc1ccccc1NC2c1ccc2c(c1)OCO2 (centres undefined)	n	n	n	n	n	n
O=S(=O)(/N=C(\c1ccccc1)N1CCOCC1)c1cccs1	n	n	n	n	n	n
Cc1ccc(C(=O)NCC(C)(C)N2CCOCC2)s1	n	55	n	n	n	n
COc1ccc(C(=O)c2ccc(N3CCN(C(=O)c4ccc(F)cc4)CC3)c(F)c2)cc1Br	n	66	n	n	n	n
SMILES	CYP2C9 activ	CYP2C19 inh	sEH inh	CYP2C9 inh	sEH activator	CYP2C19 activ
COC(=O)CNC(=O)COc1ccccc1	n	n	n	n	n	n
Cc1cccn2c(=O)c3cc(C(=O)NCCCN4CCCC4=O)n(C)c3nc12	n	51.2	n	n	n	n
Cc1ccc(/C=C/S(=O)(=O)N2CCC(C(=O)O)CC2)cc1	n	n	n	n	n	n
CCCc1c(CC)c(=N)c2ccccc2n1C	n	n	n	n	n	n
Cc1ccc(Cn2nc(C)c3cc(C(=O)OCC(N)=O)sc32)cc1	n	n	n	n	n	n
COc1ccc(C)cc1NC(=O)CN(c1ccccc1F)S(C)(=O)=O	n	n	n	52.3	n	n
COc1cc(C)nc(N(C)S(=O)(=O)c2ccccc2Cl)n1	n	73	n	n	n	n
Cc1cc(C2=CC(C)(c3cc(C)oc3C)Nc3nc(C(F)(F)F)nn32)c(C)o1 (centres undefined)	n	n	x	87	x	n
CN(CC(=O)NCc1ccco1)S(=O)(=O)c1cccc2cccnc12	n	n	n	n	n	n
Cc1ccc(N2C(=O)c3ccccc3C2Nc2ccccc2F)nc1 (centres undefined)	n	n	n	n	n	n
Cc1cccc2cc(COC(=O)C(C)(C)C)c(=O)[nH]c12	n	n	n	n	n	n
O=C(Nc1ccc(S(=O)(=O)Nc2nccs2)cc1)c1cc(-c2ccccc2Cl)nc2ccccc12	n	n	n	51.9	n	n
O=C(c1ccc2c(c1)OCCO2)C1CCN(C(=O)c2ccc(F)c(F)c2)CC1	n	75.3	n	n	n	n
CC(=C1C2C=CC1C1C(=O)NC(=O)C21)c1ccccc1 (centres undefined)	n	79	n	n	n	n
Cc1ccccc1OCCCC(=O)Nc1ccc2c(c1)OCO2	n	63	n	n	n	n
O=C(NCc1ccc(Cl)cc1)c1noc2c1CCCCC2	n	n	x	n	x	n
Cc1onc(-c2c(F)cccc2Cl)c1C(=O)NC1=NCCS1	n	54	x	67	x	n
Cc1ccccc1NC(=O)CSc1nnc(-c2ccco2)c(-c2ccco2)n1	n	n	n	76.8	n	n
CCN(CC)S(=O)(=O)c1cc(F)ccc1OC	x	x	n	x	n	x
CC1CCCC(C)N1C(=O)CSc1nc(N)c(-c2ccccc2)c(=O)[nH]1 (centres undefined)	n	n	n	n	n	n
Cn1c2ccccc2c2ncn(CCC3=CCCCC3)c(=O)c21	n	71	n	84	n	n
CCCn1c(=O)c2ccccc2n2c(SCCOc3ccccc3)nnc12	n	n	x	n	x	n
CCOC(=O)C(NC(=O)Nc1ccccc1)(OCC)C(F)(F)F (centres undefined)	n	50	n	n	n	n
COc1ccc(OC)c(N(CC(=O)O)S(=O)(=O)c2ccc(OC)c(OC)c2)c1	n	n	x	n	x	n
COCC(=O)Nc1ccccc1C(=O)Nc1ccc(OC)cc1	n	n	x	n	x	n
SMILES	CYP2C9 activ	CYP2C19 inh	sEH inh	CYP2C9 inh	sEH activator	CYP2C19 activ
CCn1c(CNc2nc3ccccc3n2C(C)C)nc2ccccc21	n	82.0	n	82.3	n	n
O=C1CC(c2ccc(S(=O)(=O)NCc3ccncc3)cc2)CN1 (centres undefined)	n	85.1	n	53.5	n	n
O=C1CC(c2ccccc2)Cc2nc3nc(C(F)(F)F)nn3cc21 (centres undefined)	n	n	n	62.3	n	n
Cc1nc2ccccc2cc1OCc1ccccc1	n	n	n	65	n	n
C=CCOC(=O)CSCC(NC(=O)OC(C)(C)C)C(=O)OCC (centres undefined)	n	58	n	n	n	n
Cc1cnc(C(=O)Nc2ccc3c(c2)CCC3)cn1	n	n	n	n	n	n
O=C(c1ccccc1-c1ccccc1)N1CCN(c2ccccn2)CC1	n	n	n	73	n	n
CC1=C(C(=O)Nc2ccccc2)C(c2ccc(C)o2)N2C(=O)CSC2=N1 (centres undefined)	n	64	n	n	n	n
CC1=C(C(=O)OC(C)C)C(C2CC=CCC2)NC(=O)N1 (centres undefined)	n	65	x	n	x	n
C=CCNC(=O)c1onc(CSc2cccc(OC)c2)c1C(=O)O	n	n	n	66.6	n	n
Cc1ccc(NC(=O)N2CCCC2C(=O)Nc2ccc(-n3cnnn3)c(C)c2)cc1 (centres undefined)	x	x	n	x	n	x
C=CCOC(=O)C1C(=O)CC(C)(O)C(C(=O)OCC=C)C1c1ccc(OC)cc1 (centres undefined)	n	52.5	n	n	n	n

Screening data from PubChem BioAssay.
